According to PubChem BioAssay (NCI):
About 83,000 compounds went through this panel and 20% of them were active in at least one assay; those are over-represented in the sample as a whole.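 Note: values are percent growth. 100 is the growth of untreated cells, values between 100 and 0 indicate rising inhibition; between -100 and 0 indicates cell death.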 Activity calls are given as the source filed them. Rule for the calls: active = growth percent below 10; inactive = the rest.

test system: NCI-H460 lung; test: NCI-60 one-dose screen, 48 h (100 = growth as untreated, 0 = no growth, -100 = all killed); conditions: 10 µM unless noted

| SMILES | growth |
| --- | --- |
| OCCn1cc(-c2nc3ccc4[nH]ncc4c3c3c2CCCC3)cn1 | 20% (inactive) |
| Cn1cc(-c2cc(N)n3nc(-c4c[nH]c5ccc(F)cc45)cc3n2)c2cccnc21 | -50.6% (active) |
| COc1ccc2c(c1)N=c1c-2cc2c(O)[nH]c(=S)n2c1=O | 83.1% (inactive) |
| O=C(NN1C(=O)/C(=C/C=C/c2ccc([N+](=O)[O-])o2)SC1=S)c1ccncc1 | -53.6% (active) |
| Cn1cc(-c2cc(N)n3nc(-c4c[nH]c5ccccc45)cc3n2)c2cc(Br)ccc21 | -59% (active) |
| Cn1cc(-c2cc(N)n3nc(-c4c[nH]c5ccccc45)cc3n2)c2ccccc21 | -66.6% (active) |
| O=C1c2cccc3c(N4CCN(c5ccccc5)CC4)ccc(c23)C(=O)N1c1cccc(-c2nn(-c3ccccc3)cc2-c2nc3ccccc3s2)c1 | 110% (inactive) |
| O=C(c1ccc(O)cc1)C1[C@H](c2ccccc2Br)[C@@H](c2ccccc2)NC12C(=O)Nc1ccccc12 (stereo partly specified) | 33.1% (inactive) |
| COc1ccc(-c2cc(C(=O)N=Nc3c(O)[nH]c4ccc(Cl)cc34)c3ccccc3n2)cc1 | 0.622% (active) |
| CC(C)(C)OC(=O)N1CCC2(CC1)Oc1ccccc1[C@H]1CC(c3ccc(Br)cc3)=NN12 | 66.6% (inactive) |
| Cc1cc(C(NC(=O)CCCCCNc2cccc3c2C(=O)N(C2CCC(=O)CC2=O)C3=O)c2cccc(N(C)C)c2)c(O)c2ncccc12 (stereo unspecified) | 5.72% (active) |
| O=C(c1ccc(O)cc1)C1[C@H](c2ccc(Cl)cc2)[C@@H](c2ccccc2)NC12C(=O)Nc1ccc(Br)cc12 (stereo partly specified) | -45.9% (active) |
| Cc1ccc(C(=O)C[n+]2cccc3c4ccccc4ccc32)cc1 | 4.31% (active) |
| C#CCN(C)CCCOc1ccc(N(CC)C(=O)c2cc(C(C)C)c(O)cc2O)cc1Cl | -52.4% (active) |
| O=C(OCCOCCO)N(c1cccc(Br)c1)c1nc(SCCN2CCOCC2)nc2c1cnn2CC(Cl)c1ccc(Br)cc1 (stereo unspecified) | 8.55% (active) |
| COc1ccc(-c2nc3ccc(-c4nnc(SCC(=O)Nc5ccc(/C(C)=N\O)cc5)o4)cc3[nH]2)cc1 | 59.1% (inactive) |
| Clc1ccc2c(NCCNC34CC5CC(CC(C5)C3)C4)ccnc2c1 | -63.1% (active) |
| CCOc1ccc(-c2cc(-c3cc(C(C)C)c(O)cc3C)nn2-c2ccc(S(N)(=O)=O)cc2)cc1 | 23.9% (inactive) |
| Cc1ccc(N=Nc2c(N)nn3c(-c4cc5cc(Br)ccc5oc4=O)ccnc23)cc1 | 34.9% (inactive) |
| COc1ccc(SC2c3cc(OC)ccc3Oc3nc(N)c(C#N)c(N)c32)cc1 (stereo unspecified) | 74.3% (inactive) |
| O=C1Nc2ccc(F)cc2/C1=C/C(=O)c1cc2ccccc2oc1=O | 104% (inactive) |
| COc1ccc2[nH]cc(-c3cc(N)n4nc(-c5c[nH]c6ccccc56)cc4n3)c2c1 | -22.8% (active) |
| O=C1Nc2cc(-c3ccc(NS(=O)(=O)c4ccc(F)c(Cl)c4)cc3)ccc2/C1=C/c1ccc[nH]1 | -10.6% (active) |
| CCOC(=O)/C(F)=C/C1CC1C1CCN(C(=O)OC(C)(C)C)CC1 (stereo unspecified) | 98.1% (inactive) |
| CN1CCN(CCS(=O)(=O)Nc2cc(-c3ccc4ncnc(Nc5ccc(F)c(Cl)c5)c4c3)cnc2Cl)CC1 | 54.7% (inactive) |
| N#Cc1cc(-c2ccc3ncnc(N4CCc5cc(F)c(Cl)cc54)c3c2)cnc1N | 5.5% (active) |
